Structures are written as SMILES. Activity calls are given as the source filed them. Rule for the calls: active = hit-call score of the fitted dose curve at least 0.9, where 1 is the maximum; inactive = score below 0.9.

A short description of the assay: ATG_Oct_MLP_CIS: Attagene CIS-FACTORIAL HepG2 Assay for human Octamer-Binding Transcription Factor (Oct) (AID 2282993). To be noted: HepG2 Attagene cis-factorial Oct reporter, mRNA; actives raise or lower the signal. The procedure:
ATG_CIS is a cell-based, multiplexed-readout assay that uses HepG2, a human liver cell line, with measurements taken at 24 hours after chemical dosing in a 24-well plate.ATG_Oct_MLP_CIS is one of 52 assay component(s) measured or calculated from the ATG_CIS assay. It is designed to make measurements of mRNA induction, a form of inducible reporter, as detected with fluorescence intensity signals by Reverse transcription polymerase chain reaction (RT-PCR) and Capillary electrophoresis technology.Data from the assay component ATG_Oct_MLP_CIS was analyzed into 1 assay endpoint. This assay endpoint, ATG_Oct_MLP_CIS, was analyzed with bidirectional fitting relative to DMSO as the negative control and baseline of activity. Using a type of inducible reporter, measures of mRNA for gain or loss-of-signal activity can be used to understand the reporter gene at the transcription factor-level as they relate to the gene POU2F1. Furthermore, this assay endpoint can be referred to as a primary readout, because this assay has produced multiple assay endpoints where this one serves a reporter gene function. To generalize the intended target to other relatable targets, this assay endpoint is annotated to the dna binding intended target family, where the subfamily is POU domain protein.
Human liver HepG2 cells are transiently transfected with multiple reporter transcription units (MRTUs) in 6-well plates using FuGene 6 reagent (Roche; 3 ml FuGene/1 mg DNA). The MRTU constructs are regulated by a cis-regulating element (promoter). […] A major difference between the CIS and TRANS system is that in CIS activities of endogenous TFs are measured, whereas the TRANS assay evaluates changes in activities of exogenous, chimeric NR-Gal4 proteins. […] At the end of 24 hour incubation, total RNA was isolated using TriZol reagent (Invitrogen). The isolated RNA is then reverse-transcribed using oligo(dT) primer and Mo-MLV reverse transcriptase (Invitrogen) with DNAse I (Ambion) treatment for 30 min. The one-tenth of the produced cDNA was amplified by PCR using Taq DNA polymerase (Invitrogen) and two reporter sequence-specific primers. The PCR products were fluorescently labeled by primer extension with 6-arboxyfluorescein (6-FAM) 5'-labeled reporter sequence-specific primer (2 min at 95 C, 20 s at 68 C and 10 min at 72 C) and these products were digested with 5U of HpaI (New England Biolabs) for 2h at 37 C. The fragments were purified using Qiaquick PCR columns (Qiagen), analyzed on an ABI 3130xL genetic analyzer (Applied Biosystems) with peak positions identified by using a set of X-rhodamine (ROX)-labeled MapMarker1000 molecular weight standards (BioVentures). The raw capillary electrophoresis data was processed using Attagraph software (Attagene).
As to `NC(=O)c1ccccc1Cl`, the AC50 (commonly the midpoint of the concentration-response curve, whichever way the signal moves) is 55.1 µM (active).
As to `O=C(O)CCSCCC(=O)O`, the molecule was classed as inactive.
Same read-out and setting: to `Cc1ccc2ccccc2n1` belongs “inactive”; to `CC(=O)OCCOC(C)=O`, “inactive”.
`CC1CCC(C(C)CS)CC1S` (stereo not given): the AC50 is 26.1 µM (active).
In the case of `OCc1cccnc1`, the molecule was called inactive.
On to `CNCCO`, for which the result was inactive.
The same measure, in the same setting: to `C=CCOc1nc(OCC=C)nc(OCC=C)n1` belongs “inactive”.
Take `O=S(=O)(O)c1cccc2c(S(=O)(=O)O)cccc12`: the result was inactive.
Same read-out and setting: then `CC(O)C(C)O` (stereo not given), with “inactive”; and `[Ca+2]`, with “inactive”.
In the case of `O=Cc1ccc(F)cc1`, the outcome was inactive.
Still for that read-out and setting: to `CNC(=O)Oc1ccc2c(c1)[C@]1(C)CCN(C)[C@@H]1N2C` belongs “inactive”.
On the same count and under the same terms, then `CN(C)C(=N)N=C(N)N`, with “inactive”; and `CCCCCCCCCCN`, with “inactive”.
On the same count and under the same terms, to `O=C1OC2(c3cc(Br)c(O)c(Br)c3Oc3c2cc(Br)c(O)c3Br)c2c(Cl)c(Cl)c(Cl)c(Cl)c21` belongs “inactive”; to `O=[N+]([O-])c1cc(C(F)(F)F)ccc1Cl`, “inactive”.
As to `C#C[C@]1(O)CC[C@H]2[C@@H]3CCC4=Cc5oncc5C[C@]4(C)[C@H]3CC[C@@]21C`, the AC50 was 29 µM (active).
Regarding `O=C(O)c1ccc(C(=O)O)cc1`, the molecule was classed as inactive.
On the same count and under the same terms, to `CC(=O)[O][Al][O]C(C)=O` belongs “inactive”; to `O=C[C@H](O)[C@H](O)[C@H](O)CO`, “inactive”; to `O=C[C@@H](O)[C@H](O)[C@H](O)CO`, “inactive”.
For the molecule `C=C(C)[C@@H]1CCC2=CC(=O)C[C@@H](C)[C@]2(C)C1`, the molecule was called inactive.
On to `CC(C)CCCCCCCOC(=O)c1ccc(C(=O)OCCCCCCCC(C)C)c(C(=O)OCCCCCCCC(C)C)c1`, for which the molecule was called inactive.
`COc1ccc(Nc2ccccc2)c(C)c1`: the molecule was called inactive.
As to `C=C(C)C(=O)OCCOC(=O)CC(C)=O`, the outcome was inactive.
Same read-out and setting: then `Nc1cc([N+](=O)[O-])ccc1Cl`, with “inactive”; and `COc1cc(C=O)ccc1OC(=O)C(C)C`, with “inactive”.
For the molecule `CC(C)(CO)[N+](=O)[O-]`, the molecule was called inactive.
As for `CC1CCC2CC1C2(C)C` (stereo not given), the result was inactive.
For `CC1(C)CCC(C)(C)c2cc(C(=O)Nc3ccc(C(=O)O)cc3)ccc21`, the AC50 is 100 µM (active).
With `O=C(O)C[C@H](O)C[C@H](O)/C=C/c1c(C2CC2)nc2ccccc2c1-c1ccc(F)cc1`, the call was inactive.
Same read-out and setting: then `CC(C)(C)C(=O)c1ccccc1`, with “inactive”.
The same measure, in the same setting: to `CC(C)(C)c1cc(CCC(=O)NN)cc(C(C)(C)C)c1O` belongs “inactive”; to `CC(=O)O[C@]1(C(C)=O)CC[C@H]2[C@@H]3C[C@H](C)C4=CC(=O)CC[C@]4(C)[C@H]3CC[C@@]21C`, “inactive”.
On the same count and under the same terms, to `O=S(=O)(O)c1ccc(O)c2ncccc12` belongs “inactive”; to `CCCCCCCCCCCCN(CCCCCCCCCCCC)CCCCCCCCCCCC`, “inactive”; to `O=C(O)c1cn(C2CC2)c2cc(N3CCNCC3)c(F)cc2c1=O`, “inactive”.
On to `O=C(Nc1ccccc1)c1cc([N+](=O)[O-])ccc1Cl`, for which the molecule was called inactive.
Consider `CC(C)=CCC/C(C)=C/COC=O`, for which the molecule was classed as inactive.

The values are drawn from PubChem BioAssay (EPA / NIEHS).
